Molecules are shown by their SMILES. Activity calls are given as the source filed them. How the source made its calls: active means hit-call score of the fitted dose curve at least 0.9, where 1 is the maximum; inactive means score below 0.9.

Read-out in the first assay: not listed separately
As to the kind of experiment: BSK_CASM3C_SRB: Viability Assessment in the BioMAP Diversity Plus: CASM3C Assay (AID 2283050).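 Further: total protein by SRB staining as cytotoxicity measure in parallel cultures; cells exposed to compound for 24 h.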 Conditions: primary human coronary artery smooth muscle cells.
For `CC(C)CC(C)O` (stereo unspecified), the outcome was inactive.
Regarding `CCN(CC)C(=S)SSC(=S)N(CC)CC`, the AC50 (in general, the concentration giving half of the maximal activity seen) is 31.4 µM (active).
Take `FC(F)C(F)(F)COCC1CO1` (stereo unspecified): the outcome was inactive.
Consider `OCCC(F)(F)C(F)(F)C(F)(F)C(F)(F)F`, for which the outcome was inactive.
In the case of `CCCCN1C(=O)[C@@H]([C@H](O)C2CCCCC2)NC(=O)C12CCN(Cc1ccc(Oc3ccc(C(=O)O)cc3)cc1)CC2`, the result was inactive.
Take `NC(=O)N1c2ccccc2C=Cc2ccccc21`: the result was inactive.
As for `CC(C)c1nnc2ccc(-c3ocnc3-c3cc(F)ccc3F)cn12`, the result was inactive.
For `O=S(=O)(O)CCC(F)(F)C(F)(F)C(F)(F)C(F)(F)C(F)(F)C(F)(F)F`, the outcome was inactive.
With `FC(F)=C(F)C(F)(F)C(F)(F)C(F)(F)C(F)(F)C(F)(F)C(F)(F)F`, the result was inactive.
Same read-out and setting: to `Cc1ccc(S(=O)(=O)NC(=O)NN2CCCCCC2)cc1` belongs “inactive”; to `NC(N)=O`, “inactive”.
Take `CC[C@H](C)C(=O)O[C@H]1C[C@H](O)C=C2C=C[C@H](C)[C@H](CC[C@@H](O)C[C@@H](O)CC(=O)O)[C@H]21`: the outcome was inactive.
Still for that read-out and setting: to `CCCCCCCCN(C)C` belongs “inactive”; to `FC(F)(F)C(F)(F)C(F)(F)C(F)(F)C(F)(F)C(F)(F)I`, “inactive”.
For `O=S(=O)(O)c1ccc(N=Nc2c(O)ccc3cc(S(=O)(=O)O)ccc23)cc1`, the result was inactive.
Regarding `CCCCCCOC(=O)CC(CC(=O)OCCCCCC)(OC(=O)CCC)C(=O)OCCCCCC`, the result was inactive.
Turning to `c1ccc2ncccc2c1`, the outcome was inactive.
In the case of `OC[C@H]1O[C@@](CO)(O[C@H]2O[C@H](CO)[C@@H](O)[C@H](O)[C@H]2O)[C@@H](O)[C@@H]1O`, the result was inactive.
For the compound `C[C@@H](Oc1ccc(CNC(=O)c2cccnc2Oc2ccc3c(c2)OCO3)c(F)c1)C(=O)O`, the result was inactive.
`Nc1ccn([C@@H]2O[C@H](CO)[C@@H](O)[C@@H]2O)c(=O)n1`: the outcome was inactive.
Regarding `CCCCCCCCCCCCCCCCOS(=O)(=O)O`, the outcome was inactive.
Still for that read-out and setting: to `CC(C)CCCCCCOC(=O)C1CCCCC1C(=O)OCCCCCCC(C)C` (stereo unspecified) belongs “inactive”; to `O=C(O)[C@H](O)[C@@H](O)C(=O)O`, “inactive”.
Consider `O=c1[nH]cnc2c1ncn2[C@H]1CC[C@@H](CO)O1`, for which the outcome was inactive.
On to `OCC(CO)(CO)CO`, for which the result was inactive.
In the case of `O=C(O)c1cccc(C(=O)O)c1`, the outcome was inactive.
On to `OC[C@H]1O[C@@H]2O[C@H]3[C@H](O)[C@@H](O)[C@@H](O[C@H]4[C@H](O)[C@@H](O)[C@@H](O[C@H]5[C@H](O)[C@@H](O)[C@@H](O[C@H]6[C@H](O)[C@@H](O)[C@@H](O[C@H]7[C@H](O)[C@@H](O)[C@@H](O[C@H]1[C@H](O)[C@H]2O)O[C@@H]7CO)O[C@@H]6CO)O[C@@H]5CO)O[C@@H]4CO)O[C@@H]3CO`, for which the outcome was inactive.
On the same count and under the same terms, to `CCOC(N)=O` belongs “inactive”.

Read-out in a further assay: Thrombomodulin, THBD (gene 7056)
Briefly: BSK_CASM3C_Thrombomodulin: BioMAP Diversity Plus: CASM3C Assay for Thrombomodulin Biomarker Activity (AID 2283051).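 Further: thrombomodulin protein level measured by ELISA 24 h after dosing.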 The following applies: primary human coronary artery smooth muscle cells; actives raise or lower the signal.
Take `CC(C)CC(C)O` (stereo unspecified): the result was inactive.
`CCN(CC)C(=S)SSC(=S)N(CC)CC`: the AC50 was 5.26 µM (active).
As to `FC(F)C(F)(F)COCC1CO1` (stereo unspecified), the outcome was inactive.
Regarding `OCCC(F)(F)C(F)(F)C(F)(F)C(F)(F)F`, the outcome was inactive.
As for `CCCCN1C(=O)[C@@H]([C@H](O)C2CCCCC2)NC(=O)C12CCN(Cc1ccc(Oc3ccc(C(=O)O)cc3)cc1)CC2`, the result was inactive.
With `NC(=O)N1c2ccccc2C=Cc2ccccc21`, the outcome was inactive.
As to `CC(C)c1nnc2ccc(-c3ocnc3-c3cc(F)ccc3F)cn12`, the outcome was inactive.
Still for that read-out and setting: to `O=S(=O)(O)CCC(F)(F)C(F)(F)C(F)(F)C(F)(F)C(F)(F)C(F)(F)F` belongs “inactive”.
Still for that read-out and setting: to `FC(F)=C(F)C(F)(F)C(F)(F)C(F)(F)C(F)(F)C(F)(F)C(F)(F)F` belongs “inactive”.
On the same count and under the same terms, to `Cc1ccc(S(=O)(=O)NC(=O)NN2CCCCCC2)cc1` belongs “inactive”; to `NC(N)=O`, “inactive”.
Consider `CC[C@H](C)C(=O)O[C@H]1C[C@H](O)C=C2C=C[C@H](C)[C@H](CC[C@@H](O)C[C@@H](O)CC(=O)O)[C@H]21`, for which the AC50 was 15.3 µM (active).
Take `CCCCCCCCN(C)C`: the outcome was inactive.
As to `FC(F)(F)C(F)(F)C(F)(F)C(F)(F)C(F)(F)C(F)(F)I`, the result was inactive.
For `O=S(=O)(O)c1ccc(N=Nc2c(O)ccc3cc(S(=O)(=O)O)ccc23)cc1`, the outcome was inactive.
Consider `CCCCCCOC(=O)CC(CC(=O)OCCCCCC)(OC(=O)CCC)C(=O)OCCCCCC`, for which the result was inactive.
As for `c1ccc2ncccc2c1`, the outcome was inactive.
Still for that read-out and setting: to `OC[C@H]1O[C@@](CO)(O[C@H]2O[C@H](CO)[C@@H](O)[C@H](O)[C@H]2O)[C@@H](O)[C@@H]1O` belongs “inactive”.
For the compound `C[C@@H](Oc1ccc(CNC(=O)c2cccnc2Oc2ccc3c(c2)OCO3)c(F)c1)C(=O)O`, the result was inactive.
Same read-out and setting: to `Nc1ccn([C@@H]2O[C@H](CO)[C@@H](O)[C@@H]2O)c(=O)n1` belongs “inactive”.
Turning to `CCCCCCCCCCCCCCCCOS(=O)(=O)O`, the outcome was inactive.
Regarding `CC(C)CCCCCCOC(=O)C1CCCCC1C(=O)OCCCCCCC(C)C` (stereo unspecified), the result was inactive.
Still for that read-out and setting: to `O=C(O)[C@H](O)[C@@H](O)C(=O)O` belongs “inactive”; to `O=c1[nH]cnc2c1ncn2[C@H]1CC[C@@H](CO)O1`, “inactive”; to `OCC(CO)(CO)CO`, “inactive”.
Turning to `O=C(O)c1cccc(C(=O)O)c1`, the result was inactive.
With `OC[C@H]1O[C@@H]2O[C@H]3[C@H](O)[C@@H](O)[C@@H](O[C@H]4[C@H](O)[C@@H](O)[C@@H](O[C@H]5[C@H](O)[C@@H](O)[C@@H](O[C@H]6[C@H](O)[C@@H](O)[C@@H](O[C@H]7[C@H](O)[C@@H](O)[C@@H](O[C@H]1[C@H](O)[C@H]2O)O[C@@H]7CO)O[C@@H]6CO)O[C@@H]5CO)O[C@@H]4CO)O[C@@H]3CO`, the result was inactive.
For the compound `CCOC(N)=O`, the result was inactive.

Values taken from PubChem BioAssay (EPA / NIEHS).
